Source: PubChem
Hits are enriched below; roughly 21% of the tested compounds scored in any of these assays.
NS1 inh: qHTS Assay for Inhibitors of Influenza NS1 Protein Function; Potency, µM (titrated, usually from 46.1 µM), without a hit: at the highest dose activity, positive = more growth; 270,000 tested, 0.4% active; calls by dose curve; further: potency means the concentration at half of the fitted maximal effect; actives are rising curves; nearly all actives have a fitted effect of over 50% in size
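Read-out: OD600 growth recovery of NS1-expressing budding yeast. Cells grown overnight at 30C in -URA glucose medium, washed, resuspended and diluted 1:100 in 2% galactose assay medium, pH 6.0. Same strain lacking NS1 served as positive control.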
Pf growth 96h: Primary qHTS for delayed death inhibitors of the malarial parasite plastid, 96 hour incubation. P. falciparum luciferase reporter growth, 96 h. Potency, µM (titrated, usually from 28.7 µM), for inactives: top-dose activity change, negative = inhibition, actives largely listed as inhibitors. 320,000 tested, 6.9% active. AID 504834, 2011; further: potency means the concentration at half of the fitted maximal effect; on the % scale 0 is the no-effect control and ±100 the full control effect
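Two parasite generations (96 h, 37 C, 5% CO2) of compound exposure in infected erythrocytes (0.05% parasitemia, 2% hematocrit). Luciferase-reporter P. falciparum; decreased luminescence indicates inhibited growth, aimed at apicoplast-acting delayed death.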
Cycloheximide cs: Cycloheximide Counterscreen for Small Molecule Inhibitors of Shiga Toxin; max response, %; AID 2314, 2010; 300,000 tested, 12% active; cell reporter, cycloheximide protein synthesis inhibition counterscreen; in the data active means max response mostly above about 13%, no sharp cut-off; inactive means mostly below about 14%; further: read at 38.3 µM for the half of the compounds with a filed dose; 0% is about no effect
Shiga inhibitor: A qHTS for Small Molecule Inhibitors of Shiga Toxin | Vero cells, Shiga toxin protein synthesis inhibition reporter | inhibition, % at 38.7 µM | 290,000 tested, 9.2% active; in the data active means inhibition mostly above about 28%, no sharp cut-off; inactive means mostly below about 43%; further: 0% is about no effect
Pf growth 48h: Primary qHTS for delayed death inhibitors of the malarial parasite plastid, 48 hour incubation; Potency, µM (highest dose often 28.7 µM), without a hit: at the top dose activity change, negative = inhibition, actives largely listed as inhibitors; 310,000 tested, 5.9% active; AID 504832, 2011; P. falciparum luciferase growth in erythrocytes, 48 h; further: potency means the concentration at half of the fitted maximal effect; on the % scale 0 is the no-effect control and ±100 the full control effect
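Cell-based growth assay: transgenic P. falciparum expressing firefly luciferase, cultured in red cells within RPMI 1640 containing 0.5% w/v Albumax, 24 mM bicarbonate and gentamycin. A drop in luciferase activity indicates inhibition.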
SARS PLpro yeast: qHTS of Yeast-based Assay for SARS-CoV PLP; S. cerevisiae expressing SARS-CoV PLpro, growth rescue; Potency, µM (doses to about 32.9 µM), for inactives: top-dose activity, positive = growth rescue, usual class: activators; 330,000 tested, 0.19% active; calls by dose curve; further: potency means the concentration at half of the fitted maximal effect; 0% is about no effect; nearly all actives have a fitted effect of over 55% in size
Numbers without * were called inactive; ? = inconclusive; nt = no result given. Unless noted, the call rests on the fitted dose curve; in most records, active means well fitted inhibition curve with a large enough effect; inconclusive means small, poorly fitted or top-dose-only effect, or another doubt; inactive means no such curve, though single readings can be large or run the other way.

SMILES	NS1 inh	Pf growth 96h	Cycloheximide cs	Shiga inhibitor	Pf growth 48h	SARS PLpro yeast
Cc1ccc(/C=N/Nc2cc(C)nc(NCc3ccccc3)n2)cc1	-54%	1µM*	19*	29	0.59µM*	-5%
CN(C(=O)c1ccc(S(=O)(=O)N2CCCC2)cc1)C1CCS(=O)(=O)C1 (stereo not given)	nt	5%	nt	nt	4%	-1%
Brc1ccc(-c2cn3cccnc3n2)cc1	-4%	nt	35*	75*	81%	-17%
Cc1ccc(S(=O)(=O)N2CCN(c3cccc(C)c3)CC2)cc1	2%	?	-2	-3	20%	6%
FC(F)(F)c1cc(Oc2ccc(Cl)cc2)ncc1-c1nnc(-c2ccc(Cl)cc2)o1	5%	38%	2	-8	?	0%
C/C(=N\Nc1ccccc1)c1cc2ccccc2oc1=O	-5%	?	19	25	42%	-3%
O=C(CSc1n[nH]c(=O)n1C1CC1)c1c[nH]c2ccccc12	nt	-27%	nt	nt	8%	-5%
Nc1nc(SCC(=O)Nc2ccccc2)nc2nc3c(cc12)CCCC3	?	-16%	17*	63*	54%	-11%
N[C@@H](Cc1ccccc1)c1nnc(SC/C=C/c2ccccc2)o1	3%	-2%	0	9	-2%	-6%
COCCn1c(=O)[nH]c(=O)c2cc(C(=O)c3cc(Cl)ccc3O)cnc21	nt	?	8	32	9.3µM*	1%
COc1cccc(-c2nnc(NC(=O)Cc3cccs3)s2)c1	13%	37%	22*	32	15%	1%
N#Cc1cccc(NC(=O)Cc2ccccc2)c1	-1%	?	9	30	1%	1%
Cc1cc(C)cc(N(CC(=O)NCc2ccco2)C(=O)c2snc(C(N)=O)c2N)c1	20%	4.7µM*	33*	36*	-17%	-1%
COc1ccc(Cl)cc1S(=O)(=O)Oc1ccc(NC(C)=O)cc1	1%	?	-2	-10	-10%	-19%
O=C(COC(=O)c1ccc2ncsc2c1)Nc1ccccc1Cl	nt	nt	nt	nt	nt	-3%
CCC(COC)Oc1cc(NCc2ccccc2)c2ncn(C(C)C)c2c1 (stereo not given)	nt	?	nt	nt	4.1µM*	0%
COCC1CCCCN1Cc1cn[nH]c1-c1ccc(OC)cc1OC (stereo not given)	1%	?	-2	-6	14%	0%
CCN(CC)C(=O)CC(c1ccc(F)cc1)c1ccc(OC)cc1 (stereo not given)	6%	?	0	-4	-10%	13%
CC1(c2cc(C(F)(F)F)n3nc(C(=O)O)cc3n2)CC1	0%	18%	-1	-8	2%	-1%
O=C(O)c1cccc(NC(=S)NC(=O)c2ccncc2)c1	nt	9.3µM*	10	8	32%	1%
COc1ccc(-c2cn3cccnc3n2)cc1F	-4%	9%	44*	51*	131%	-15%
O=C(Cn1cnc(S(=O)(=O)N2CCCC2)c1)Nc1cccc(Br)c1	-2%	12µM*	-4	-2	13%	2%
CCN(CC)CC(=O)Nc1nc(-c2ccc(Cl)cc2)cs1	-9%	7%	7	12	nt	-4%
CC1=NN(c2ccc(C)c(C)c2)C(=O)/C1=C\C=C\c1ccc([N+](=O)[O-])o1	nt	?	44*	88*	1%	-6%
CCN(C[C@H]1N[C@@](C)(C(=O)OC)[C@H]2C(=O)N(C)C(=O)[C@@H]12)S(=O)(=O)c1ccc(-c2ccccc2)cc1	nt	nt	nt	nt	nt	1%
SMILES	NS1 inh	Pf growth 96h	Cycloheximide cs	Shiga inhibitor	Pf growth 48h	SARS PLpro yeast
Cc1cc(-c2ccc(C(C)C)c(S(=O)(=O)Nc3ccccn3)c2)on1	-5%	15%	29*	24*	64%	5%
CC(=O)c1sc(NC(=O)COc2ccc(Cl)cc2Cl)nc1C	-8%	?	8	5	30%	0%
O=C(OCN1C(=O)c2ccccc2C1=O)c1cccc(S(=O)(=O)N2CCOCC2)c1	5%	-21%	-4	-25	13%	-1%
COc1ccc(CC(=O)Nc2ccc(N3CCCCC3)cc2)cc1	nt	28%	25	32	13%	-1%
CC(C)(C)c1ccc(/C=N/Nc2nncn2N)cc1	-91%	91%	17*	13	30%	-10%
N#CC1=C2SCN(Cc3ccco3)CN2C(=O)CC1c1cccc2ccccc12 (stereo not given)	-48%	-6%	-1	13	12µM*	9%
COc1cccc(C(=O)NCCCNC(=O)c2ccccn2)c1	6%	4.7µM*	6	-2	9%	-2%
Cc1ccc(C(=O)NCCC(=O)Nc2ccccc2C)cc1	3%	-5%	-3	2	2%	1%
CCCC(=O)Nc1ccc2oc(-c3cncc(Br)c3)nc2c1	6%	?	48*	58*	15%	0%
CCOc1cc(C2NC(=O)NC(C)=C2C(=O)OCC2CCCCC2)ccc1O (stereo not given)	11%	1%	8	-5	?	-3%
CCCCCCCN1CCN=C1Nc1ccccc1	nt	?	nt	nt	?	0%
Cc1nc2sc(-c3ccccc3)cc2c(=O)n1-n1cccc1	-15%	102%	42*	113*	80%	-6%
CCn1c(/C=C/N(C)c2ccccc2)[n+](CC)c2ccc(Cl)cc21	3%	0.13µM*	-1	-2	0.74µM*	1%
O=C(Nc1ccc(-c2nc3ccccc3o2)cc1)c1cc(-n2cnnc2)ccc1Cl	4%	15µM*	23*	56*	12µM*	16%
CN(C)C(=S)SCC(=O)NCc1ccc(F)cc1	nt	?	29*	51*	161%	0%
O=C(/C=C/c1ccc2c(c1)OCCCO2)c1ccc2ccccc2c1O	5%	61%	12*	40*	30%	-1%
COc1cccc(C(=O)Nc2nc(SCc3ccc(Cl)cc3)n[nH]2)c1	-5%	51%	15	28	22%	0%
O=C(Nc1ccccc1F)Nc1ccccc1F	-6%	-16%	35*	73*	106%	-1%
COc1ccc2nc(NC(=O)C3COc4ccccc4O3)sc2c1 (stereo not given)	2%	292%	30*	77*	nt	-5%
COc1ccc(-n2nc(C(=O)O)cc2-c2ccccc2)cc1	-4%	0%	-3	-2	0%	0%
FC(F)(F)c1ccc(/C=N/NC(=S)NC2CCCCC2)cc1	nt	3.3µM*	2	-6	?	0%
CCOc1ccccc1Nc1nc(-c2sc(NC(=O)c3ccccc3)nc2C)cs1	?	?	12	-13	7.4µM*	8%
CC(=O)N1CCN(S(=O)(=O)c2cccc(C(=O)NNC(=O)Cn3nc(C)cc3C)c2)CC1	nt	-6%	nt	nt	4%	-1%
CCOC(=O)c1cnc(SCc2nc(N)nc(Nc3ccc(F)cc3)n2)nc1N	10%	?	9.5*	43	-9%	2%
O=C(CNC(=O)c1ccc(Cl)cc1)NNc1c(F)c(F)cc(F)c1F	nt	nt	nt	nt	nt	-5%
